# D2 ag-1 – HTS Assay for Allosteric Agonists of the Human D2 Dopamine Receptor: Primary Screen for Agonists. AID 485358, 2010. 340,000 tested, 0.53% active. D(2) dopamine receptor (Homo sapiens), P14416. activation, % at 2 µM. HEK293 T-REx D2 cells, calcium flux agonist mode;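 active = activation over 3 SD above normal in the single-dose calcium agonist read, cut at about 30% in these data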; note: 0% is about no effect
# Target sequence (P14416 whole entry, looked up): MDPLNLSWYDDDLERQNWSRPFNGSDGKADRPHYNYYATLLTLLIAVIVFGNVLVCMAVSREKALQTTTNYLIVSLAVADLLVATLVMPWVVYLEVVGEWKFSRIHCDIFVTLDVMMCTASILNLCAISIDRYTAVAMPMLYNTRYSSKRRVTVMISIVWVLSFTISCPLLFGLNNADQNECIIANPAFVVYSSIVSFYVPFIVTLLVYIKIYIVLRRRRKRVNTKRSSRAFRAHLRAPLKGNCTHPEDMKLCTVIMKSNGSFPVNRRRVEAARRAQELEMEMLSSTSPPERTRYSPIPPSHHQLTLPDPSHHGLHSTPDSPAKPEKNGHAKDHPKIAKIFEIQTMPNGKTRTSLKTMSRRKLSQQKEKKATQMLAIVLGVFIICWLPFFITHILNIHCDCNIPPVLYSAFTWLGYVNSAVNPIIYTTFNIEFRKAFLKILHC
#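 Tetracycline-induced HEK293 T-REx cells with force-coupled D2 receptor, plated overnight at 30 C, loaded with no-wash calcium dye. After a 10 s baseline, compound was pin-added and calcium flux read kinetically for 180 s; calcium rises flagged agonists.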
# D2 PAM-1 – Beta-Arrestin HTS for Positive Allosteric Modulators of the Human D2 Dopamine Receptor: Potentiators; D(2) dopamine receptor (Homo sapiens), P14416; DiscoveRx D2 beta-arrestin cells, luminescence, 90 min; 100% = 57 uM dopamine signal; potentiation, % (no concentration beside the values); 360,000 tested, 0.23% active; in the data active = potentiation above about 50%; inconclusive = mostly about 30% to 49%
#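 PathHunter beta-arrestin assay in DiscoveRx D2 cells. Compounds were added with an EC20 of dopamine (50 nM final) for 90 min at 37 deg C. Luminescence was read 1 h after detection reagent, with 57 uM dopamine as the EC100 control.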
# D2 antag – HTS Assay for Allosteric Antagonists of the Human D2 Dopamine Receptor: Primary Screen for Antagonists; D(2) dopamine receptor (Homo sapiens), P14416; HEK293 TREx D2 cells, calcium flux, dopamine EC80; inhibition, % at 10 µM; 340,000 tested, 2% active; in the data active = inhibition above about 30%; inactive = below that, where a call was filed; note: 0% is about no effect
#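 Measurement of antagonist activity uses fluorescent calcium dye in inducible HEK293 T-REx D2 cells: 10 s baseline, compound addition with 180 s read, EC80 dopamine addition with a further 180 s read.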
# D2 PAM-2 – HTS Assay for Positive Allosteric Modulators of the Human D2 Dopamine Receptor: Primary Screen for Potentiators; potentiation, % at 10 µM; D(2) dopamine receptor (Homo sapiens), P14416; HEK293 T-REx D2, calcium flux, EC20 dopamine potentiation; 340,000 tested, 0.34% active;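 active = potentiation over 3 SD above the plate norm, cut at about 30% in these data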; note: 0% is about no effect
#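 Using a no-wash calcium dye in inducible, force-coupled HEK293 Trex cells expressing D2, we tracked fluorescence each second for 180 s after compound, then for 180 s after EC20 dopamine to detect augmented signalling.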
# D2 ag-2 – Beta-Arrestin HTS for Positive Allosteric Modulators of the Human D2 Dopamine Receptor: Agonists | 360,000 tested, 0.084% active | DiscoveRx PathHunter D2 beta-arrestin, luminescence, 90 min; 100% = 57 uM dopamine signal | activation, % (no concentration beside the values) | D(2) dopamine receptor (Homo sapiens), P14416 | AID 624465, 2012; in the data active = activation above about 40%; inconclusive = between about 15% and that limit
#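 DiscoveRx PathHunter D2 beta-arrestin cells (2,100/well) attached overnight, then compound-stimulated 90 min at 37 C in HBSS/10 mM HEPES/0.1% Tween-20 buffer; beta-galactosidase complementation read by luminescence after 1 h at ambient temperature. Dopamine 57 uM final (EC100) as control.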
# * hit, by the source's call; ? = inconclusive; . = no result given. An excerpt weighted towards active compounds, which were near 2.4% of everything screened.
SMILES,D2 ag-1,D2 PAM-1,D2 antag,D2 PAM-2,D2 ag-2
O=C(NC1CC2CCCC(C1)N2Cc1ccccc1)c1cccc(Cl)c1 (centres undefined),-1,-16,90*,-38,0
Cc1nnc(N2C(=O)c3cccc4c([N+](=O)[O-])ccc(c34)C2=O)s1,2,62*,-5,-2,4
Cc1ccccc1CN1CCN(CCCc2ccccc2)C(CCO)C1 (centres undefined),1,-26,38*,-22,5
CC12CCC(=O)N1C(C(=O)N1CCN(c3ccccc3)CC1)CS2 (centres undefined),1,-5,19,-9,2
COc1ccc2ccccc2c1/C=N/NC(=O)c1nnn(-c2nonc2N)c1CN(C)C,-1,-7,-3,13,1
CCOC(=O)C1CCN(C(=O)Cc2c(F)cccc2Cl)CC1,0,-19,31*,21,-3
CCOC(=O)c1c(NC(C)=O)sc2c1CCN(Cc1ccccc1)C2,25,-8,-2,-19,-3
Cc1cc(C)cc(N(C(=O)c2ccco2)C(C(=O)NC2CCCC2)c2ccncc2)c1 (centres undefined),-1,8,37*,4,-1
OC(COc1cc(Cl)c(Cl)cc1Cl)CN1CCN(c2ncccn2)CC1 (centres undefined),26,-31,37*,-22,11
Cc1c(Br)c([N+](=O)[O-])nn1CC(=O)Nc1nccs1,0,-3,-2,52*,-2
O=C(COC(=O)CCNS(=O)(=O)c1ccccc1)NC(=O)Cc1ccccc1,0,0,37*,-10,5
COC(=O)c1cccc(NC(=O)CCc2cc(OC)c(OC)c(OC)c2)c1,-1,7,-7,0,-1
COc1ccc(C(=O)N2CCc3ccc(NC(=O)c4ccccn4)cc3C2)cc1F,0,-4,-1,-4,0
COc1ccc(CN(C)C(=O)C2CSC3(C)CCC(=O)N23)cc1 (centres undefined),0,10,8,-2,-2
O=C(Cc1ccccc1)NC1CCN(Cc2ccccc2)CC1,1,-20,36*,-27,-12
COc1ccc2nc(SCC(C)=O)c(C#N)cc2c1,14,-2,-3,7,-1
CCN(Cc1nc2ccccc2c(=O)[nH]1)C(=O)c1cccc(S(=O)(=O)N2CCc3ccccc32)c1,0,-1,47*,0,1
Cc1ccccc1NC(=O)Cc1nc(COC(=O)CNS(=O)(=O)c2cccc(Br)c2)cs1,0,-5,35*,-8,-1
CCOc1ccc(-n2c(=O)c3c4c(sc3n(Cc3cccc(Cl)c3)c2=O)CCCC4)cc1,1,.,.,-4,.
O=C(CCCc1ccccc1)Nc1ccnn1C1CCN(Cc2ccc(Cl)cc2)CC1,0,-20,35*,-23,-1
Cc1ccc(F)c(S(=O)(=O)NC(=O)C2(C)CCN2C(=O)c2cccc3ccccc23)c1 (centres undefined),.,62*,.,.,?
COc1cccc(OC)c1C(=O)Nc1ccccc1C(=O)N1CCCC1,1,6,-1,2,0
CCN(CCCn1c(=S)[nH]c2ncccc2c1=O)c1ccccc1,-1,-6,-2,1,-2
Cc1oc(-c2ccccc2F)nc1CS(=O)CC(=O)NC(C)C (centres undefined),.,.,.,2,.
O=C(c1cc2ccccc2o1)N1CCN(Cc2nc3ccccc3s2)CC1,.,-30,.,.,-2
SMILES,D2 ag-1,D2 PAM-1,D2 antag,D2 PAM-2,D2 ag-2
Cc1ccc(NC(=O)c2ccc(-n3cncn3)c([N+](=O)[O-])c2)cc1,1,-7,-27,3,2
COCCNC(=O)CSc1nc2cc3c(cc2c(=O)n1CCCCCC(=O)NCCc1ccc(OC)c(OC)c1)OCO3,0,.,.,10,.
Cc1ccc(Cl)cc1N1CCN(C(=O)CCS(=O)(=O)c2ccc3c(c2)oc(=O)n3C)CC1,0,.,.,-10,.
CCn1nc(C)c(CN2CCC(C(=O)Nc3cccc(-c4cccc(F)c4)c3)CC2)c1C,-2,-5,38*,-18,3
COCCCNS(=O)(=O)c1ccc2c(c1)OCCO2,0,-5,34*,3,-2
Cc1cccc(NC(=S)NC(NC(=O)c2ccco2)C(Cl)(Cl)Cl)c1 (centres undefined),1,-29,30*,-24,0
CCC(COC)Oc1cc(NCc2ccccc2)c2ncn(C(C)C)c2c1 (centres undefined),0,2,-5,15,65*
C/C(=N\NC(=O)c1ccc(Br)cc1)C1C(=O)c2ccccc2C1=O,3,-14,-2,-4,-2
CC(C)(C)c1ccc(NC(=O)Cn2cnc3cc([N+](=O)[O-])ccc3c2=O)cc1,0,27,-5,-3,?
COCCSc1ccccc1C(=O)N1CCCC(C)C1 (centres undefined),0,-3,3,8,-3
COc1ccc(C[C@@H]2CN3C(=NC[C@@H]3Cc3ccc(O)cc3)N2C[C@H](C)NC(=O)CCC2CCCCC2)cc1,-2,-31,-34,-6,-3
Cc1ccc(-c2nc3cc(NC(=O)C(C)C)ccc3o2)cc1,-1,-11,3,-8,-1
NC(=O)C1C(c2ccccc2)=C1c1ccccc1,0,-7,38*,-3,-2
CC1CN(CCOc2ccccc2-c2ccccc2)CC(C)O1 (centres undefined),0,-25,71*,-17,-6
O=c1[nH]c(Nc2ccc3c(c2)OCCO3)nnc1Cc1ccc(Cl)cc1,0,-4,33*,2,-1
Cc1cccc(NC(=O)C2CCN(S(=O)(=O)c3ccc4c(c3)CCCC(=O)N4)CC2)c1,.,.,.,-3,.
CCn1nnc(NC(=O)c2ccc([N+](=O)[O-])o2)n1,0,14,-25,10,4
CN1CCN(CC(=O)Nc2ccccc2[N+](=O)[O-])CC1,1,-22,-6,-4,-3
Cc1ccc(N2CC(C(=O)N3CCC(c4nc5ccccc5[nH]4)CC3)CC2=O)cc1C (centres undefined),0,-7,34*,-11,1
CCOc1cccc(N2C(=O)CC(NNC(=O)c3ccc(Br)o3)C2=O)c1 (centres undefined),-1,-6,38*,10,-2
COC(=O)c1ccc(C)c(NC(=O)Cn2cnc3ccccc3c2=O)c1,1,-1,35*,0,0
CCn1cc(C(=O)NCc2ccc(Cl)cc2)c(=O)c2cc(S(=O)(=O)N(C)C3CCCCC3)ccc21,0,.,.,-4,.
CC(=O)NC(CC(=O)OCc1ccc([N+](=O)[O-])cc1)c1ccccc1 (centres undefined),-1,-7,-4,37*,-3
O=C(NCc1ccco1)C1OCCc2ccccc21 (centres undefined),1,0,4,9,-1
Cc1ccc(Cl)cc1-n1c(=O)c2sc3ccccc3c2n(CC(=O)NC2CCCCC2)c1=O,1,.,.,0,.

# Assay outcomes deposited in PubChem BioAssay by National Center for Advancing Translational Sciences (NCATS).
